# Results filed as inconclusive are left out. Unmarked numbers belong to inactive results. Activity calls are given as the source filed them. The call rests on the fitted dose curve; in most records, active means well fitted inhibition curve with a large enough effect; inconclusive means small, poorly fitted or top-dose-only effect; inactive means flat fitted curve, though single readings scatter.
# Target: Calcium and integrin-binding protein 1 (Homo sapiens) (UniProt Q99828)
# Assay: Primary qHTS for Identification of Calcium Integrin Binding Protein 1 (CIB1) Competitor (AID 1508620);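 further: GST tagged CIB1 binding a fluorescein labelled alphaIIb integrin peptide tracer; top concentration of the series differs between compounds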
# Conditions: CIB1-GST / FITC-alphaIIb peptide fluorescence polarization; series mostly up to 114 µM; activity change, negative = inhibition: at the top concentration
# In short: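 CIB1-GST (1 uM final) and compound incubated 15 min at room temperature before adding FITC-alphaIIb peptide tracer (100 nM final). Competition for binding read by fluorescence polarization (ex 480, em 540) after another 15 min at room temperature.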
# On the % scale 0 is the no-effect control and ±100 the full control effect.
# Sequence of Calcium and integrin-binding protein 1 (Homo sapiens) (Q99828 whole entry, looked up): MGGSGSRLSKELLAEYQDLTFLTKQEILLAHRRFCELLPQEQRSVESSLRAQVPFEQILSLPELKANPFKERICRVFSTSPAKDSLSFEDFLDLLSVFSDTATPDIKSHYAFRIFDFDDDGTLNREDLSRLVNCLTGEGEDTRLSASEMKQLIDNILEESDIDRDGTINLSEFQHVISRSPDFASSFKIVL
Structure (SMILES),"activity change, negative = inhibition [%]",Potency
CN(Cc1ccco1)c1ncnc2ccc(-c3cccc(Cl)c3)cc12,4.21,
O=C1Nc2ccccc2C12CC2c1cc(Cl)c(O)c(Cl)c1 (centres undefined),,inactive
Cc1ccc(-c2ccc(CNc3nc(-c4ccccc4C(C)C)ncc3F)cc2)cn1,0.852,
COc1ccc(CN2C(=O)c3ccccc3NC2c2ccc(OC)c(COc3c(C)cc(NC(C)=O)cc3C)c2)cc1 (centres undefined),2.21,
Cc1cc2c(s1)c1cnn(Cc3cc(F)ccc3F)c(=O)c1n2C,-1.37,
CN(Cc1ccccc1)C(=O)C1CCN(Cc2cccc3ccccc23)CC1,1.24,
CCOC(=O)c1ccc(-n2cccc2/C=C2\NC(=O)NC2=O)cc1,-0.411,
O=C1CCCC2=C1C(c1[nH]ncc1Cl)NC(=NCCc1ccc(O)cc1)N2 (centres undefined),-1.63,
N#Cc1nc(Nc2cc(F)cc(F)c2)c2ncn(CCN3CCCC3)c2n1,6.34,
O=C1CCCC2=C1C(c1ccc(F)cc1)N=C(Nc1nc3ccccc3o1)N2 (centres undefined),0.0166,
O=[S+]([O-])(Nc1ccc(-c2nc3ccccc3[nH]2)cc1)c1ccc2c(c1)OCO2,-18.4,
O=C1CCCC2=C1C(c1[nH]ncc1Cl)NC(=NCc1ccccn1)N2 (centres undefined),-2.52,
CC(=O)Nc1sc2c(c1-c1ccc(OC(F)(F)F)cc1)CCNC2,-1.13,
CN(CC(=O)Nc1ccc(N2CCOCC2)cc1)Cc1cccc2ccccc12,1.24,
Cc1ccc(NS(=O)(=O)c2ccc3c(c2)CC(=O)N3C)cc1C,3.74,
CCOC(=O)C1CCN(c2nc(-c3ccc(Br)cc3)cs2)CC1,-0.614,
Cc1cc2c(s1)c1cnn(Cc3ccc(OC(F)F)cc3)c(=O)c1n2C,-2.55,
O=C(NCCc1nc2ccccc2n1CCOc1ccc(F)cc1)C1CCCCC1,4.4,
CC(=O)Nc1sc2c(c1-c1ccc(C(F)(F)F)cc1)CCNC2,3.18,
Cc1ccccc1C(=O)N1CCc2cc(-n3cc(NC(=O)Cc4ccccc4)cn3)ccc21,2.64,

Structure (SMILES),"activity change, negative = inhibition [%]",Potency
Cc1cc(C)nc(NC(=S)N2CCN(c3ncc(Cl)cc3Cl)CC2)c1,1.26,
FC(F)Oc1ccc(C2=Nn3c(nnc3-c3ccccc3C(F)(F)F)SC2)cc1OCC1CC1,-4.75,
CC(C)(NC(=O)Nc1ccccc1Cl)C(=O)N1CCC(C(=O)O)CC1,-6.52,
O=C1CCCC2=C1C(c1ccc(Cl)cc1)N=C(Nc1nc3ccccc3o1)N2 (centres undefined),5.04,
O=C(Nc1cccnc1)c1cccs1,-5.85,
Cc1ccnc(NC(=S)N2CCN(c3cc(C(F)(F)F)cc(C(F)(F)F)c3)CC2)c1,-19.7,
COC(=O)c1ccc(N2CCN(S(=O)(=O)c3ccc4c(c3)CC(=O)N4)CC2)cc1,0.315,
COc1ccc2nc(-c3ccc(N(C)C)cc3)sc2c1,1.67,
FC(F)(F)c1ccccc1-c1nc(NCc2ccc(Cl)cc2)c2ccccc2n1,0.567,
O=C(Nc1ccc2ccccc2c1)Nc1nnc(-c2cccnc2)s1,1.17,
O=C(CN1C(=O)N/C(=C\c2cccn2-c2cccc(C(=O)O)c2)C1=O)Nc1cccc(Cl)c1,1.99,
Cc1cc2c(s1)c1cnn(Cc3ccc(C(C)(C)C)cc3)c(=O)c1n2C,3.43,
CCOc1ccc(C(=O)Nc2ccc(-c3nc4ccccc4o3)cc2)cc1[N+](=O)[O-],9.93,
c1nc(OCc2cnc[nH]2)c2cc(-c3ccc4c(c3)OCO4)ccc2n1,-1.62,
Cc1ccc(CNc2ccccc2C(=O)Nc2nc(-c3ccccc3)cs2)cc1,4.87,
O=C1C2=C(CN1c1ccccc1)NC(Nc1nc3ccccc3o1)=NC2c1ccccc1Cl (centres undefined),-1.61,
CC(C)c1ccccc1-c1ncc(F)c(NCc2ccc(-c3cccnc3)s2)n1,-0.0334,
O=S(=O)(NCc1ccccc1F)c1ccc(O)c2ncccc12,-5.9,
Cc1ccc2nc3sc(C(=O)N4CCCCC4)cc3cc2c1,0.836,

# Reference: PubChem BioAssay (NCATS)
